# Screens deposited in PubChem by National Center for Advancing Translational Sciences (NCATS).
# PTHR1 agonist = PTHR1 (human) receptor agonism; HEK293 GP2 PTHR1 cells, GloSensor cAMP luminescence, 1 h; 410,000 compounds, 0.075% hits; Q03431; Potency, µM (series often up to 115 µM), inactives show at the highest dose activation, most hits filed as activators; note: nearly all actives have a fitted effect of over 55% in size
#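 HEK-293-derived GP2 cells expressing PTHR1 and a GloSensor cAMP reporter, 3,000/well, plated overnight, given luciferin plus IBMX (each 0.5 mM as added) for 1 h at 37 °C, then compound for 1 h at 37 °C. Luminescence was read after 15 min at room temperature.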
# RGS4 inhibitor = blocks human RGS4-accelerated GTP hydrolysis. Potency, µM (doses to about 114 µM), for the others: at the highest dose activity change, negative = inhibition, usual class: inhibitors. P49798. 390,000 compounds, 0.039% hits. Transcreener GDP fluorescence polarization, RGS4-accelerated GTP hydrolysis; note: % is set by controls: 0 for no effect and ±100 for the full control effect; nearly all actives have a fitted effect of over 75% in size
#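 MLSMR compounds (23 nl, pin-transferred) preincubated 10 min at room temperature with a 500nM (2x) first reagent, then RGS4 at 900nM (2x) plus Transcreener GDP mix added; fluorescence polarization (620/688 nm) read before and after 90 min at 30 °C.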
# HEK293 tox = cytotoxic in the GLP-1 receptor inverse agonist counter-screen | Potency, µM (highest dose often 38.3 µM), for the others: at the highest dose activity change, negative = inhibition, hits mostly inhibitors | HEK293 cAMP-luciferase reporter cells, luminescence, 24 h | 410,000 compounds, 0.13% hits | AID 624418;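 note: loss of luciferase light is scored as toxicity; % is set by controls: 0 for no effect and ±100 for the full control effect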
#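 MLSMR compounds, 24 hr on cells at 37 deg C/5% CO2; luminescence after luciferase reagent (12 min RT). Inhibition counted as the undesired cytotoxic outcome.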
# GLP1R ag = agonists of human GLP-1 receptor. HEK293 GLP-1R CRE-luciferase, luminescence, 4-6 h; cells express a hypersensitive GLP-1R form. Potency, µM (series often up to 45.6 µM), without a hit: at the top dose activation, actives largely listed as activators. 380,000 compounds, 0.007% hits. AID 624172; note: % of control where 0% means no effect
# Target sequence (P43220 whole entry, looked up): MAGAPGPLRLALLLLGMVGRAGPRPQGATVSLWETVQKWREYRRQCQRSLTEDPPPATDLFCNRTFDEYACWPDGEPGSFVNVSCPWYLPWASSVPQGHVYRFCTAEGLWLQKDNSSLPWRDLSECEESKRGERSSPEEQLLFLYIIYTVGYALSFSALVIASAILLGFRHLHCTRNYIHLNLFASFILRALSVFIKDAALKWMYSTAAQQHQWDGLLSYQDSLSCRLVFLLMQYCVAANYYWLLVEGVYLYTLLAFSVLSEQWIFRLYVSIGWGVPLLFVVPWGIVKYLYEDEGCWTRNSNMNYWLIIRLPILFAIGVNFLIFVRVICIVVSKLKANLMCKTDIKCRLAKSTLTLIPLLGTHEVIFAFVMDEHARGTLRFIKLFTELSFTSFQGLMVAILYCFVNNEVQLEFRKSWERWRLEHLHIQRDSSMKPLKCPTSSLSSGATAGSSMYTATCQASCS
# GLP-1R inv ag = GLP-1 receptor (human) inverse agonism; AID 624417; 410,000 compounds, 1.6% hits; HEK293 GLP-1R CRE-luciferase, luminescence, 24 h; GLP-1R form is constitutively active; Potency, µM (highest dose often 38.3 µM), inactives show top-dose activity change, negative = inhibition, hits mostly inhibitors; note: % is set by controls: 0 for no effect and ±100 for the full control effect; nearly all actives have a fitted effect of over 55% in size
#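 Using stably transfected HEK293 (constitutively active GLP-1R, cAMP-luciferase reporter), compounds were incubated 24 hr and luciferase measured by luminescence.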
# GCN5L2 inh = inhibitors of human GCN5L2 histone acetyltransferase | Q92830 | GCN5L2 HAT assay, ThioGlo1 CoA-SH fluorescence | Potency, µM (series often up to 58.9 µM), for inactives: at the highest dose activity change, negative = inhibition, hits mostly inhibitors | 390,000 compounds, 0.21% hits; note: % is set by controls: 0 for no effect and ±100 for the full control effect
#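 Enzyme at 20nM final was mixed with library compounds for 15 min at room temperature. Peptide H3(1-25) at 75uM, acetyl-CoA at 70uM and ThioGlo1 at 50uM were then added. Plates were read immediately and after 20 min (Ex340nm/Em540nm).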
# * hit, by the source's call; i = inactive; u = inconclusive; x = no result given; [ ] = remark or other dose. An excerpt weighted towards active compounds, which were near 1.8% of everything screened. Calls come from the whole dose curve; as a rule, active = well fitted curve in the direction sought with a large enough effect; inconclusive = small, poorly fitted or top-dose-only effect, or another doubt; inactive = no such curve, though single readings can be large; an effect the other way counts as inactive or inconclusive. Potency is the fitted concentration of half-maximal effect.
SMILES,PTHR1 agonist,RGS4 inhibitor,HEK293 tox,GLP1R ag,GLP-1R inv ag,GCN5L2 inh
Cc1cccc(Cn2nc(C(C)(C)C)cc2C(=O)Nc2ccc(F)cc2)c1,-32%,-20%,u,0%,5µM*,-14%
COC(=O)[C@@H]1OC(c2ccccc2)O[C@H]1C(=O)OC,x,x,x,x,x,19%
Cc1ccc(S(=O)(=O)c2ccc(Oc3cccc(C)c3)cc2)cc1,i,-14%,-3%,-4%,10µM*,u
CN(Cc1ccccc1)C(=O)c1ccc2c(c1)OCO2,-30%[57.5 µM],8%,6%,12%,5%,-1%
Cc1ccccc1C(=O)Nc1nc(-c2nnn(-c3ccc(C(C)C)cc3)c2C)ns1,-37%,18%,1%,x,-42%,-4%
COC(=O)C1=C[C@@H](C(=O)OC)C2C3=C(C(=O)[C@@]2(C)NC(=O)c2ccccc2)[C@H](C)[C@@H]2C(=O)N(C)C(=O)[C@@H]2[C@@H]3C1 (stereo not given in full),x,-4%,x,x,x,x
CCC(C)n1c(SCC(=O)Nc2cc(C)on2)nc2ccccc2c1=O (stereo not given),i,-30%,-25%,0%,u,u
CCn1c(CN2CCN(Cc3ccc(C)cc3)C(CCO)C2)nc2ccccc21 (stereo not given),i,50%,-1%,-3%,6.3µM*,-15%
O=S(=O)(Nc1cccc(Cl)c1)c1ccc2[nH]c3c(c2c1)CCCCCC3,-24%,u,19%,x,u,-15%
CCc1ccc(NC(=O)c2cnn3ccccc23)cc1,-27%,0%,18%,-5%,5µM*,1%
CC(=O)Nc1ccc(CN2CCCC(C(=O)c3ccc(C(F)(F)F)cc3)C2)cc1 (stereo not given),-4%,13%,-5%,14%,u,-2%
Clc1ccccc1CSc1nc2ccncc2[nH]1,-43%,0%,-3%,5%,-2%,-3%
CCc1nn(CC(=O)NCCCN(CC)CC)c(=O)c2cc3sc(C)cc3n12,i,4%,-16%,8%,10µM*,-4%
CCOC(=O)c1ccc(N=c2sc(C(=O)OC)cc(=O)n2CCCN2CCOCC2)cc1,-42%,-26%,0%,-6%,u,-16%
CC1CCCCC12NC(=S)N(c1ccccc1)N2 (stereo not given),-2%,-43%,9%,0%,2%,-10%
Cc1cc(Nc2cccc(Cl)c2)nc2ccc(NC(=O)Cc3ccc(Cl)cc3)cc12,-11%,6%,-24%,-6%,5.6µM*,-11%
CCOc1ccc(CNC(c2ccccc2)c2ccccc2)cc1,-31%,-1%,3%,10%,7.1µM*,-1%
CC(O)CN(C)CC/C=C1/c2ccccc2CSc2ccccc21 (stereo not given),-13%,-3%,0%,-2%,u,-1%
COc1ccccc1C(=O)Nc1ccc(OCC(=O)N2CC(C)CC(C)C2)cc1 (stereo not given),-69%,-11%,4%,-5%,10µM*,-6%
CCC[C@@H]1CC(C(=O)NC(C2O[C@H](SC)C(OP(=O)(O)O)[C@H](O)[C@H]2O)[C@H](C)Cl)N(C)C1 (stereo not given in full),x,x,x,7%,x,43%
Cc1ccc(C(c2cccc(Br)c2)c2c(C)[nH]c3ccccc23)s1 (stereo not given),-6%,-2%,0%,x,10µM*,-10%
COCCNC(=S)N/N=C(\C)c1cccc(OC)c1,i,1%,u,6%,4µM*,-1%
S=C(c1ccc2c(c1)OCO2)N1CCN(c2cccc(Cl)c2)CC1,i,-34%,u,12%,u,x
COc1ccc(NC(=O)CC2C(=O)N(c3ccc(C)cc3)C(=O)N2C2CCCC2)cc1 (stereo not given),24%,5%,-8%,x,-9%,-3%
